Screen size: about 320,000 compounds; about 2,100 (0.66%) were called active. Inconclusive results (about 53%) are left out. Calls follow the shape of the dose curve; as a rule, active = well fitted inhibition curve with a large enough effect in the signal ratio, with a control signal flat (not every such curve was filed as active); inconclusive = small, poorly fitted or top-dose-only effect, or effect the other way, or a change in a side signal; inactive = flat fitted curve, though single readings scatter; the % refers to the signal ratio. The sample as a whole holds a higher share of actives than the screen did.
Potency is read from the fitted curve at half-maximal effect.

This assay can be described thus: qHTS Assay for Lipid Storage Modulators in Drosophila S3 Cells.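 As to cell number change: cells counted by Cell Tracker Red CMTPX staining in the red channel.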 As to lipid storage change, negative = inhibition: % is scaled to controls: 0 for no effect and ±100 for the full control effect. Particulars: BODIPY lipid droplet fluorescence, 18-24 h, cells fed with added oleic acid; cell number change: measured here: cell count max response; series mostly up to 46.1 µM. In outline:
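Drosophila S3 cells loaded with oleic acid (400 uM, as added) and compounds at several concentrations; lipid droplets imaged by 488-nm laser-scanning cytometry, 500–530 nm intensity and object ratio to cell channel. Percent activity normalized to 20 uM Triacsin C.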
A general note: Quantitative high-throughput screening tests each substance at several concentrations.
In the case of `CCN1CCN(C(c2cccnc2)c2c(NC(=O)c3ccco3)sc(C)c2C)CC1` (stereo not given), the Potency was 8.2 µM (active) and the cell number change was -4.13%.

Regarding `COc1ccccc1CCC(=O)OCC(=O)Nc1cc(C)nn1-c1ccccc1`, the Potency entry was “inactive” and the cell number change came to 9.67%.

On to `COCC(=O)Nc1cc(C(=O)NCC(C)C)ccc1Cl`, for which the Potency entry is “inactive” and the cell number change worked out at 4.26%.

Regarding `CC(=O)c1ccc([N+](=O)[O-])c(CS(=O)(=O)c2ccc(Cl)cc2)c1`, the Potency result is “inactive” and the cell number change is 12.3%.

As to `O=S(=O)(Nc1ccc(-c2nc3ccccc3o2)cc1)c1ccccc1`, the Potency result is “inactive” and the cell number change was determined as -16.6%.

As to `O=C(CCCN1C(=O)/C(=C\c2cccs2)SC1=S)Nc1cc([N+](=O)[O-])ccc1O`, the Potency entry was “inactive”.

For the molecule `CCC(C)(C)NC(=O)C(c1ccccc1Cl)N(C(=O)CCC(=O)Nc1cc(C)on1)C1CC1` (stereo not given), the Potency result is “inactive” and the cell number change is 10.4%.

Consider `COc1cc(C(=O)N2CCN(C3CCCCC3)CC2)cc(OC)c1OC`, for which the Potency result is “inactive” and the cell number change is 26.9%.

For the molecule `Cc1nn(-c2ccccc2)c(Cl)c1C(=O)N1CCN(c2ncnc3c2cnn3-c2ccccc2)CC1`, the Potency is 7.31 µM (active) and the cell number change is -25.9%.

Take `C/C=N/NC(=O)c1cc(Br)ccc1O`: the Potency result was “inactive” and the cell number change was 5.04%.

As to `COc1ccccc1/C=C/c1onc(C)c1S(=O)(=O)N1CCC(C(=O)NC2CCCCCC2)CC1`, the Potency result was “inactive” and the cell number change was determined as -0.659%.

With `CCc1nnc(NC(=O)C2CC(=O)N(C3CCCC3)C2)s1` (stereo not given), the Potency result is “inactive” and the cell number change came out at 8.4%.

As for `COc1ccc(-n2nc([N+](=O)[O-])c(=NCCc3ccc(OC)c(OC)c3)n2O)cc1`, the Potency was 0.82 µM (active) and the cell number change is -7.82%.

Regarding `COc1ccccc1C1(CC(=O)Nc2nccs2)CCOC(C(C)C)C1` (stereo not given), the Potency entry was “inactive”.

As for `CCCCCCCNC(=O)C1(CC2CC(c3cccc(Br)c3)=NO2)CCN(C(=O)c2cc(OCC)c(OCC)c(OCC)c2)CC1` (stereo not given), the Potency result was “inactive” and the cell number change is -10.9%.

As for `Cc1cc(C)c2nc(-c3ccncc3)cc(C(=O)N3CCN(Cc4ccccc4Cl)CC3)c2c1`, the Potency entry is “inactive” and the cell number change is -25.7%.

For `COc1ccccc1CNC(=O)c1oc2ccc(S(=O)(=O)N3CCCC3)cc2c1C`, the Potency result was “inactive”.

Consider `Cc1ncoc1C(=O)Nc1cccc(Cl)c1C`, for which the Potency entry is “inactive”.

On to `CC(c1ccccn1)N(CCN(C)C)C(=S)Nc1cccc(F)c1` (stereo not given), for which the Potency entry was “inactive”.

Turning to `Cc1cc2c(cc1S(=O)(=O)Nc1cccc(C)c1C)n(C)c(=O)c(=O)n2C`, the Potency was 9.2 µM (active) and the cell number change is -26.2%.

On to `C=CCN(C(=O)c1csnn1)C(C(=O)NC1CCCC1)c1c(F)cccc1Cl` (stereo not given), for which the Potency was 9.2 µM (active) and the cell number change was 0.427%.

On to `Cc1cc(Oc2ccccc2)nc(NCc2ccccc2)n1`, for which the Potency result was “inactive” and the cell number change was -8.62%.

For `Cc1cc[n+](Cc2ccc([N+](=O)[O-])cc2)cc1`, the Potency result is “inactive” and the cell number change was -4.93%.

For the molecule `Cc1ccccc1CSc1nnc(NC(=O)Cc2cccs2)s1`, the Potency entry was “inactive” and the cell number change turned out to be 0.934%.

For the molecule `O=C(Nc1cccc(NC(=O)c2ccc([N+](=O)[O-])o2)c1)c1ccco1`, the Potency is 5.8 µM (active) and the cell number change is 19.2%.

With `CCOC(=O)c1ccccc1OC(=O)CS(=O)c1ccccc1[N+](=O)[O-]` (stereo not given), the Potency result was “inactive” and the cell number change was -21.3%.

As for `COc1ccc(S(=O)(=O)N2CCCC(C(=O)NCc3ccc4c(c3)OCO4)C2)cc1` (stereo not given), the Potency result is “inactive” and the cell number change turned out to be 4.03%.

With `CCC(=O)Nc1cccc(NC(=O)c2cccc([N+](=O)[O-])c2)c1`, the Potency result is “inactive” and the cell number change turned out to be 5.3%.

As for `Cc1ccc(S(=O)(=O)CC(=O)N2CCCC2)cc1`, the Potency entry is “inactive” and the cell number change was -4.5%.

Consider `COc1ccc(CNS(=O)(=O)c2c(C(=O)N3CCCCC3)c(C)n(C)c2C)cc1`, for which the Potency result is “inactive” and the cell number change was -6.92%.

In the case of `Cn1c(SCC(=O)Nc2ccccc2F)nnc1-c1cccs1`, the Potency result was “inactive” and the cell number change worked out at 14.3%.

As to `O=C(NCc1ccccc1F)c1ccc(S(=O)(=O)N2CCCCCC2)cc1`, the Potency was 18.4 µM (active) and the cell number change is 11.4%.

For the molecule `CC(=O)N(/N=C1\Sc2ccccc2C1=O)c1ccccc1`, the Potency result is “inactive” and the cell number change was -6.02%.

With `COC(=O)c1sccc1S(=O)(=O)NC(C)c1cnn(-c2ccc(OC)cc2)c1C` (stereo not given), the Potency result was “inactive” and the cell number change was 19.6%.

As to `Oc1ccccc1C1=NN(c2ccccc2)C(c2ccccc2)C1` (stereo not given), the Potency is 1.64 µM (active) and the cell number change was 0.901%.

For `C[C@H](NC(=O)C1CCN(S(=O)(=O)c2ccccc2)CC1)C(=O)NCc1ccc(F)cc1`, the Potency entry is “inactive”.

Take `COc1ccc(CNc2nc3ccccc3n2C)c(OC)c1`: the Potency entry is “inactive” and the cell number change is -4.3%.

As to `Cc1ccc(C2=NC3(CCCC3)NC2=S)cc1`, the cell number change was 8.14% and the lipid storage change, negative = inhibition was 6.56% [at 9.22 µM] (inactive).

Consider `O=S(=O)(Nc1nnc(C2CCCCC2)s1)c1ccc(F)cc1`, for which the Potency entry is “inactive” and the cell number change came to -12.8%.

Take `COc1ccc(N(CC(=O)NC2CCCC2)C(=O)Cn2nnc(-c3ccc(F)cc3)n2)cc1`: the Potency entry is “inactive” and the cell number change was 7.89%.

Turning to `O=C(O)CN1C(=O)SC(Nc2ccccc2)C1=O` (stereo not given), the Potency result was “inactive” and the cell number change came to 7.54%.

Turning to `CCSc1nnc2c(n1)[nH]c1c(C)cccc12`, the Potency is 20.6 µM (active) and the cell number change is -28.9%.

`COc1ccc(-n2c(O)c(/C=N/NS(=O)(=O)c3ccc(C)cc3)c3ccccc3c2=O)cc1OC`: the Potency is 8.2 µM (active) and the cell number change came to -21%.

Regarding `COc1ccc(N2CCN(C(=S)Nc3ccc(C)cc3)CC2)cc1`, the Potency result is “inactive” and the cell number change was 11.6%.

In the case of `CCN1CCN(Cc2ccc(NC(=O)c3ccc(C)c(NC(=O)c4ccc5n[nH]nc5c4)c3)cc2C(F)(F)F)CC1`, the Potency entry was “inactive”.

Turning to `Cc1ccc2nc(SCC(=O)Nc3cccc(F)c3)nc(=O)n2c1`, the Potency was 4.11 µM (active) and the cell number change is 1.08%.

The record behind these values is PubChem BioAssay AID2685 (National Center for Advancing Translational Sciences (NCATS), 2010).
